Test results as given in the supplement of paper PMC12494721.
Structures can show the parent of a compound that is named as a salt.

Test system: Klebsiella aerogenes DSM 30053
Assay: fold change of Putrescine concentration vs plate DMSO controls (fold change (ratio)); higher = more amine produced, active = hit call of the paper (significant change in both replicates, either direction)
Details: incubation time: 27 h, anaerobic, 37 °C;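 for the amine columns active = adjusted P below 0.05 in both replicates with a change the same way and a mean fold change under 0.8 or over 1.25; inactive = the rest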
Summary of the method: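 Anaerobic mGAM cultures of four gut bacterial strains were grown at 37 °C for 27 h in 80 µL wells, starting at OD 0.1 before 1:1 dilution. Compounds were at 20 µM final (sweeteners 50 µM). Whole cultures were extracted with cold acetonitrile/methanol containing 0.1% formic acid and centrifuged. Amines were quantified by LC–triple-quadrupole MS (dynamic MRM) against external calibration curves and drift-corrected within batch. Each value is the fold change versus plate DMSO controls, averaged over 2 biological replicates.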

Fold change of Putrescine concentration, inactive:
CCc1nc(N)nc(N)c1-c1ccc(Cl)cc1 [Pyrimethamine] (20 µM) 0.977, CC(=O)Oc1cccc2c1C(=O)c1c(OC(C)=O)cc(C(=O)O)cc1C2=O [Diacerein] (20 µM) 0.956, CC(C)(CO)[C@@H](O)C(=O)NCCCO [(D)-Panthenol] (20 µM) 1.01, CCc1cc(Cl)c(OC)c(C(=O)NC[C@@H]2CCCN2CC)c1O [(S,-) Eticlopride hydrochloride] (20 µM) 1.02, O=C1c2cccc(O)c2C(=O)c2c(O)cccc21 [Danthron] (20 µM) 0.975, CN(C)CCC(c1ccc(Br)cc1)c1ccccn1 (stereo unspecified) [Brompheniramine maleate] (20 µM) 0.943, NC[C@H]1O[C@H](O[C@H]2[C@H](O[C@@H]3O[C@H](CO)[C@@H](O)[C@H]3O)[C@@H](O)[C@H](N)C[C@@H]2N)[C@H](N)[C@@H](O)[C@@H]1O [Ribostamycin sulfate salt] (20 µM) 0.994, NS(=O)(=O)c1cc2c(cc1Cl)N=CNS2(=O)=O [Chlorothiazide] (20 µM) 1.03, CCc1oc2ccccc2c1C(=O)c1cc(Br)c(O)c(Br)c1 [Benzbromarone] (20 µM) 0.994, O=C1NCN(c2ccccc2)C12CCN(CCCC(c1ccc(F)cc1)c1ccc(F)cc1)CC2 [Fluspirilene] (20 µM) 0.994, C[C@H](CCC(=O)O)[C@H]1CC[C@H]2[C@@H]3C(=O)C[C@@H]4CC(=O)CC[C@]4(C)[C@H]3CC(=O)[C@]12C [Dehydrocholic acid] (20 µM) 1.01
